Test results: PubChem BioAssay AID624330 (Southern Research Specialized Biocontainment Screening …, 2012)
Among all 340,000 compounds or so, about 2,100 (0.62%) were called active.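 The calls were made as follows: active = first-screen hits whose inhibition reached a set limit at any dose in the follow-up dose series; inconclusive = inhibition above the set first-screen limit but never retested; inactive = the rest.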 A selection follows. Measured potencies and affinities stand elsewhere.

Biological target: Rac GTPase-activating protein 1 (Homo sapiens) (UniProt Q9H0H5)
Test: blockers of MgcRacGAP-driven Rac1 GTP hydrolysis – biochemical, ADP Hunter fluorescence, primary and confirmatory, confirmation (AID 624330);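 also: fluorescence reports GDP produced by GAP-driven GTP hydrolysis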
Details: MgcRacGAP-stimulated Rac1 GTP hydrolysis, at 30 µM, stronger effect = higher value, GST-tagged Rac1 F28L mutant substrate

Rac GTPase-activating protein 1 (Homo sapiens), sequence (Q9H0H5 whole entry, looked up): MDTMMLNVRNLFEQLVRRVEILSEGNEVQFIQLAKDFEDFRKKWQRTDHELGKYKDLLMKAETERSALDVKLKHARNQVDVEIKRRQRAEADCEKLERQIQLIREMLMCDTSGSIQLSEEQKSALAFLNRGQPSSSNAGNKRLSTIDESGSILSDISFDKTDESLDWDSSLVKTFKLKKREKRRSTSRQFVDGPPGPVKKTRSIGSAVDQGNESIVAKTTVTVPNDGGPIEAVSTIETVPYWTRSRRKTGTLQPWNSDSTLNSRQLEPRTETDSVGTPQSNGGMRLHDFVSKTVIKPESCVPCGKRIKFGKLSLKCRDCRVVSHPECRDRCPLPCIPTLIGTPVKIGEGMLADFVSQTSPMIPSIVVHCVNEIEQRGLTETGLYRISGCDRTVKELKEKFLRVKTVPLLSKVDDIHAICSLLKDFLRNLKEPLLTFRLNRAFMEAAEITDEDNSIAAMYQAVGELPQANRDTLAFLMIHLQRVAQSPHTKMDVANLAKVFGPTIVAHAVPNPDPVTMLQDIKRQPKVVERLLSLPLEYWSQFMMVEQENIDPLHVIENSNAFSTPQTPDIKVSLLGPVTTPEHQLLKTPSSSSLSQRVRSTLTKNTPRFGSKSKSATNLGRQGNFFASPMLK

inhibition, inactive:
CC(C)(C)NC(=O)C(c1ccc(-c2ccccc2)cc1)N(C[C@H]1CC[C@@H]([C@@H]2CC[C@H](CO)O2)O1)C(=O)c1ccccc1F (some centres not stated) 3.69%, O=C(O)Cn1nc(-c2ccccc2)ccc1=O -3.67%, Cc1ccc(-c2csc(/C(C#N)=C/Nc3ccc4c(c3)OCCO4)n2)cc1 16.1%, CCN(CC)CCOC(=O)c1ccc(N/C=C(/C#N)c2nc(-c3cc4ccccc4oc3=O)cs2)cc1 26.6%, COc1ccc(-c2csc(/C(C#N)=C/Nc3ccc4c(c3)OCCO4)n2)cc1 2.83%, CCN(CC)CCOC(=O)c1ccc(N/C=C(/C#N)c2nc(-c3ccc(OC)cc3)cs2)cc1 10.3%, c1ccc(-c2ncc(CSc3nncn3-c3ccccc3)s2)cc1 1.96%, Cn1cc(SCC(=O)Nc2ccc3c(c2)OCO3)c2ccccc21 5.29%, O=C(NCc1ccccc1Cl)c1ccccc1CCc1ccccc1 6.88%, Cc1ccc(NC(=O)C2=CC=CN3CCS(=O)(=O)N=C23)cc1 2.18%, CCc1ccc(NC(=O)C2=CC=CN3CCS(=O)(=O)N=C23)cc1 7.78%, CN(C)C(=O)CCc1nc2sc3c(c2c(=O)[nH]1)CCCC3 18%, NC(=O)Cn1cc(/C=N\NS(=O)(=O)c2ccc(Cl)cc2)c2ccccc21 20%, COC(=O)c1ccc(NC(=S)N2CCN(Cc3ccc(Cl)cc3)CC2)cc1 -0.55%, CN1C(=O)/C(=C/c2coc3ccc(O)cc3c2=O)SC1=S 11.2%, O=C1NN(c2ccccc2)C(=O)/C1=C\c1coc2ccc(O)cc2c1=O 23.8%, O=C1NC(=S)S/C1=C\c1coc2ccc(O)cc2c1=O 7.3%, CSC1=NSC2=NC(=O)/C(=C/c3coc4ccc(O)cc4c3=O)C(=N)N12 14.1%, COc1ccc(CCNC(=O)c2cccc(S(=O)(=O)N3CCCCC3)c2)cc1 8.12%, C[C@H]1CN([C@@H](C)CO)C(=O)c2cccc(NC(=O)Nc3ccc(F)cc3)c2O[C@@H]1CN(C)Cc1ccc(C(=O)O)cc1 2.98%, O=C(NCc1ccccn1)C1Nc2ccc(C(F)(F)F)cc2C2C=CCC12 (configuration not stated) 24.7%, O=c1cc(CNc2cc(Cl)ccc2Cl)nc2sccn12 2.5%, CCN(CC)C(=O)C(Sc1nnnn1-c1ccc(O)cc1)c1ccccc1 (configuration not stated) 3.92%, Cc1c(Br)cnn1C(C)C(=O)N1CCN(c2ccc(F)cc2)CC1 (configuration not stated) 3.49%, O=C(/C=C/c1cccc(Cl)c1)OCc1cn2cc(Cl)ccc2n1 11.7%, COc1cc(/C=C/C(=O)OCC(=O)Nc2cc(C)c(C)cc2[N+](=O)[O-])ccc1O 9.32%, O=C(COC(=O)/C=C/c1cccc(F)c1)Nc1ccccc1 -19.5%, COc1cccc(/C=C/C(=O)NCc2cn3cc(Cl)ccc3n2)c1 2.4%, COc1cc(/C=C/C(=O)OCC(=O)Nc2ccc([N+](=O)[O-])cc2)ccc1O 4.8%, COc1cc(NC(=O)COC(=O)/C=C/c2ccc(OC)c(OC)c2)cc(OC)c1 -0.81%, COc1cc(/C=C/C(=O)OCC(=O)Nc2ccccc2Sc2ccc(Cl)cc2)ccc1O 16.7%, COc1cc(/C=C/C(=O)OCC(=O)Nc2ccc(Cl)cn2)ccc1O 21.2%, CCOc1cc(CNCC2CCCO2)cc(Br)c1OCC(N)=O (configuration not stated) 3.03%, CCn1ncc(CN2CCN(C(=O)Nc3ccccc3C(=O)OC)CC2)c1C 6.62%, O=C(Cn1ncn2c(cc3ccccc32)c1=O)NCCCc1ccccc1 1.38%, CC(C)(C)NC(=O)CN1C(=O)/C(=C/c2ccccc2)SC1=S 9.16%, CCC(Cc1ccccc1)NC(=O)CCc1ccccc1 (configuration not stated) 7.57%, O=C(OCN1C(=O)C(=O)c2ccccc21)c1ccc(Cl)cc1 7.35%, CCCCn1c(N)c(N(Cc2ccccc2OC)C(=O)COc2ccc(F)cc2Cl)c(=O)[nH]c1=O 4.08%, CCOC(=O)C1=C(COC(=O)/C=C/c2ccc(OCC)c(OC)c2)NC(=O)NC1C (configuration not stated) 9.47%, CCOC(=O)C1=C(COC(=O)/C=C/c2ccc(OC)c(OC)c2)NC(=O)NC1C (configuration not stated) -0.71%, COc1ccc(-c2cc(C3CCN(Cc4cccc(C(F)(F)F)c4)CC3)[nH]n2)cc1 9.81%, CC(C)c1ccc2nc(NC(=O)C3CC3)sc2c1 9.94%, COc1ccccc1NC(=O)c1ccccc1S(=O)(=O)c1ccc([N+](=O)[O-])cc1 11.4%, c1ccc(Nc2cccc(Nc3ccccc3)n2)cc1 16.6%, c1ccc(Nc2ccccn2)cc1 1.32%, Cc1ccc(NC(=O)CSc2ccc3c(c2)OCCO3)c(O)c1 8.94%, CC(=O)c1ccc(N2CCN(C(=O)COc3ccc4c(c3)CCC4)CC2)cc1 5.57%, O=C(O)c1ccc2c(c1)S(=O)(=O)c1cc(N3CCN(c4cnccn4)CC3)ccc1C2=O 13.8%, O=C(Cn1[nH]c(=O)c2ccccc2c1=O)NC1CCN(Cc2ccccc2)CC1 5.55%, COc1cc(C)c(S(=O)(=O)N2CCCC2)cc1C(C)C 3.94%, COc1cc(C)c(-c2cc(C(=O)O)c(C)o2)cc1C(C)C 8.02%, Nc1ccc2c(c1)[nH]c(=O)c1ccccc12 21.4%, Nc1ccc2c(=O)[nH][nH]c(=O)c2c1 3.77%, C[C@H](CO)N1C[C@H](C)[C@@H](CN(C)S(=O)(=O)c2cccs2)Oc2ccc(NC(=O)NC3CCCCC3)cc2C1=O 3.35%, Cn1ccnc1Sc1nc2c(c(=O)n(C)c(=O)n2C)n1C 1.94%, COc1cc(C(=O)Nc2cccc(S(=O)(=O)N3CCCC3)c2)c([N+](=O)[O-])cc1OC 4.7%
